Experimental data reported in PubChem BioAssay AID485317 (Broad Institute, 2010).
About 11,000 (3.8%) of roughly 290,000 compounds were called active. What follows is part of a selection rich in actives, with near analogues and random picks from the rest. A number with no mark means an inactive call.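 How the source made its calls: active means mean replicate inhibition above about 79%, with every replicate also reaching it (limit read from the data); inconclusive means only one of the two criteria met; inactive means mean below limit and not every replicate reaching it.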

target: FAD-linked sulfhydryl oxidase ALR (Homo sapiens) (UniProt P55789); assay: inhibitors of human ALR sulfhydryl oxidase, primary screen, biochemical, H2O2 detection, HRP-luminol luminescence, single point (AID 485317); details: purified ALR, DTT oxidation, stronger effect = higher value, concentration not given here
Sequence (P55789 whole entry, looked up): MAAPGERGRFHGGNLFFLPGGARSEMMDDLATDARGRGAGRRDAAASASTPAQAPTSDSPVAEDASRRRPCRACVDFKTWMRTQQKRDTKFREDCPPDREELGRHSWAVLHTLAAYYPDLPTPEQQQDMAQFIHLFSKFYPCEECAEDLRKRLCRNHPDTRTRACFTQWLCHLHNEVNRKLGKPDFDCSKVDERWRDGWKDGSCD

Row | SMILES | inhibition
1 | COc1cccc(NC(=O)C(Sc2nc3ccccc3c(=O)n2CC(C)C)c2ccccc2)c1 (stereo unspecified) | -3.45%
2 | CCOC(=O)[C@H]1[C@H]2COc3ccc(C)cc3[C@@H]2N2C(=O)CN(Cc3ccc(F)cc3)C(=O)[C@@]12C | -13.6%
3 | CC(C)(C)OC(=O)N[C@H](C(=O)OC(C)(C)C)c1ccc(Br)cc1 | -0.888%
4 | CCC(=O)Nc1ccc(C(=O)CSc2nnc(CNc3ccc(Cl)cc3)o2)cc1OC | 0.831%
5 | CC(=O)N1CCc2c(sc(NC(=O)CCS(=O)(=O)c3ccc(C)cc3)c2C(N)=O)C1 | -33.3%
6 | O=C(NNC(=O)c1cccc(S(=O)(=O)Nc2ccc(Cl)cc2)c1)c1ccc(=O)[nH]c1 | -5.3%
7 | Cc1cccc(C(C)C)c1NC(=O)COC(=O)C1CC(=O)N(Cc2ccccc2)C1 (stereo unspecified) | -1.43%
8 | Cc1ccsc1/C=C1\SC(N2CCOCC2)=NC1=O | -15.8%
9 | COC(=O)C1=C(C)N(Cc2ccccc2)C(=NCCCOC(C)C)N[C@H]1c1ccccc1 | -6.98%
10 | Cc1ccc(-c2nc(C)sc2CC(=O)OCC(=O)Nc2c(F)cccc2F)cc1 | -7.76%
11 | N#CCC(=O)N/N=C/c1ccc(SCC(=O)Nc2ccccc2)o1 | 93.3% (active)
12 | Nc1ccccc1Sc1cc(Cl)nnc1Cl | 1.19%
13 | Cc1ccc(C(=O)NC(=S)NCc2cccnc2)cc1 | 24.9%
14 | CCCNC(=O)CCn1cc(-c2ccc(OC)cc2)nc1CCN | 10.4%
15 | CN1C(=O)/C(=C\c2ccc(-c3ccccc3)o2)SC1=S | -6.32%
16 | COc1ccc(/C=N/NC(=O)c2ccncc2)cc1CN1CCCc2ccccc21 | 93.5% (active)
17 | CCc1noc(C)c1C(=O)NNC(=O)c1ccc(F)cc1 | 0.314%
18 | O=C(COc1ccc2oc3c(c2c1)CCCC3)Nc1ccccn1 | -9.11%
19 | CCCCN(C1CCS(=O)(=O)C1)S(=O)(=O)c1ccc(C(C)C)cc1 (stereo unspecified) | -1.06%

Row | SMILES | inhibition
20 | CN(CC(=O)NNC(=O)CNC(=O)c1ccccc1Cl)S(=O)(=O)c1ccc(Cl)cc1 | -3.96%
21 | Cc1cccc(N2CCN(c3ccc(NC(=O)/C=C\C(=O)O)cc3)CC2)c1 | 99% (active)
22 | Cc1ccsc1C(=O)OCC(=O)NCCc1ccccc1 | -5.18%
23 | CCC(O)C1CCN(Cc2cn(-c3ccc(OC)cc3)nc2-c2cccc(F)c2)CC1 (stereo unspecified) | -36.1%
24 | COc1ccc(C(=O)NCC(=O)N/N=C/c2ccc([N+](=O)[O-])o2)cc1OC | -60.3%
25 | Cc1ccc(OCC(=O)N2CCN(S(=O)(=O)c3ccc(Cl)s3)CC2)cc1C | -2.26%
26 | COc1ccc(/C=N/NC(=O)c2cccc(C(F)(F)F)c2)cc1 | -3.29%
27 | COc1ccc(NC(=O)C2CCCN(S(=O)(=O)c3cccc4cccnc34)C2)cc1OC (stereo unspecified) | -28.5%
28 | CCc1ccc2nc(Nc3ncc(C(C)=O)c(C)n3)nc(C)c2c1 | -4.9%
29 | COc1cc(C(=O)NCc2ccncc2)cc(Br)c1OCc1ccccc1 | -6.06%
30 | Cc1ccc(NC(=O)NC2CCCCC2)cc1S(=O)(=O)N1CCOCC1 | 74.4%
31 | Cc1cccc(NC(=O)CSC(N)=O)c1C | 98.7% (active)
32 | Nc1ccc(OCC(O)C[n+]2ccc(CCS(=O)(=O)[O-])cc2)cc1 (stereo unspecified) | 98.1% (active)
33 | CCOc1ccc(-c2n[nH]c(=S)n2/N=C/c2cc3c(cc2[N+](=O)[O-])OCO3)cc1 | 84.2% (active)
34 | Cc1ccc2c(c1)C(O)(CC(=O)c1cccnc1)C(=O)N2 (stereo unspecified) | -0.959%
35 | CCOC(=O)Cc1csc(SCc2cc(=O)oc3cc(O)ccc23)n1 | 97.7% (active)
36 | O=C(NCc1cccc(Cl)c1)C1CCC(=O)N(C2CC2)C1 (stereo unspecified) | -4.45%
37 | O=C(OCC(=O)N1CCc2ccccc21)c1ccc([N+](=O)[O-])cc1 | -3.86%
38 | COc1ccc(CNC(=O)CNC(=O)c2sc3ccccc3c2Cl)cc1OC | -4.54%

Row | SMILES | inhibition
39 | Cc1nn(C)cc1C(=O)NNC(=S)Nc1ccc(Cl)cc1 | 49.6%
40 | Cc1ccc(NC(=O)Cc2nc(COC(=O)C(C)NS(=O)(=O)c3ccc(C)cc3)cs2)cc1 (stereo unspecified) | 14%
41 | Cc1ccc(OCc2cc(C(=O)N(C)CCn3ccnc3C)no2)cc1C | -0.532%
42 | Cc1ccc(NNC(=O)c2c(F)cccc2Cl)cc1Cl | 98.7% (active)
43 | COc1cc(N)c(Cl)cc1C(=O)OCC(=O)c1ccc2c(c1)NC(=O)CO2 | 1.9%
44 | COC(=O)[C@]1(C)CCC[C@@]2(C)C3CC[C@]4(OC(C)=O)C[C@@]3(CCC21)CC4=NO (stereo partly specified) | -3.27%
45 | COc1ccccc1N(C)S(=O)(=O)c1ccc(Cl)c(C(=O)Nc2ccncc2)c1 | -13.7%
46 | COc1ccccc1C(=O)NCCC(=O)NN1C(=O)NC2(CCCCC2)C1=O | -0.581%
47 | O=C(COC(=O)c1ccc(O)cc1O)c1ccc2c(c1)OCCO2 | 9.5%
48 | CCn1c(SCC(=O)Nc2cc(C)c(Cl)cc2OC)nnc1-c1ccco1 | 98.5% (active)
49 | C[C@H](NC(=O)c1ccccc1Cl)C(=O)OCC(=O)N1CCN(c2ccccc2)CC1 | 50.7%
50 | Cc1ccc(NC(=O)CN2CCC3(O)CCCCC3C2c2ccc3c(c2)OCO3)c(C)c1 (stereo unspecified) | 6.21%
51 | Cc1ccccc1NC(=O)Nc1ccccc1N1CCCCC1 | -4.73%
52 | O=C(OCC(=O)N1CCN(c2ccccc2)CC1)c1ccc([N+](=O)[O-])s1 | -44.6%
53 | COc1ccc(-c2cnc(SCCNC(=O)c3ccc4c(c3)OCO4)[nH]2)cc1 | 14.2%
54 | CCc1ccc2ncc(C(=O)c3ccccc3)c(N3CCOCC3)c2c1 | 97.1% (active)
55 | COc1ccc(-c2c(C#Cc3ccsc3)c3cc(-c4ccc(CN5CCOCC5)cc4)ccc3n2C)cc1 | -4.78%
56 | CC1CCN(C(=O)c2ccc(CSc3ccc(Cl)cc3)cc2)CC1 | -6.8%
